# Results from the supplement of paper PMC8728848.
# This is one part of a sample in which the strongest signals are shown more often than they occur.
# B1: Endo180d1-D4 (Homo sapiens), Q9UBG0 (protein)
# chain: MGPGRPAPAPWPRHLLRCVLLLGCLHLGRPGAPGDAALPEPNVFLIFSHGLQGCLEAQGGQVRVTPACNTSLPAQRWKWVSRNRLFNLGTMQCLGTGWPGTNTTASLGMYECDREALNLRWHCRTLGDQLSLLLGARTSNISKPGTLERGDQTRSGQWRIYGSEEDLCALPYHEVYTIQGNSHGKPCTIPFKYDNQWFHGCTSTGREDGHLWCATTQDYGKDERWGFCPIKSNDCETFWDKDQLTDSCYQFNFQSTLSWREAWASCEQQGADLLSITEIHEQTYINGLLTGYSSTLWIGLNDLDTSGGWQWSDNSPLKYLNWESDQPDNPSEENCGVIRTESSGGWQNRDCSIALPYVCKKKPNATAEPTPPDRWANVKVECEPSWQPFQGHCYRLQAEKRSWQESKKACLRGGGDLVSIHSMAELEFITKQIKQEVEELWIGLNDLKLQMNFEWSDGSLVSFTHWHPFEPNNFRDSLEDCVTIWGPEGRWNDSPCNQSLPSICKKAGQLSQGAAEEDHGCRKGWTWHSPSCYWLGEDQVTYSEARRLCTDHGSQLVTITNRFEQAFVSSLIYNWEGEYFWTALQDLNSTGSFFWLSGDEVMYTHWNRDQPGYSRGGCVALATGSAMGLWEVKNCTSFRARYICRQSLGTPVTPELPGPDPTPSLTGSCPQGWASDTKLRYCYKVFSSERLQDKKSWVQAQGACQELGAQLLSLASYEEEHFVANMLNKIFGESEPEIHEQHWFWIGLNRRDPRGGQSWRWSDGVGFSYHNFDRSRHDDDDIRGCAVLDLASLQWVAMQCDTQLDWICKIPRGTDVREPDDSPQGRREWLRFQEAEYKFFEHHSTWAQAQRICTWFQAELTSVHSQAELDFLSHNLQKFSRAQEQHWWIGLHTSESDGRFRWTDGSIINFISWAPGKPRPVGKDKKCVYMTASREDWGDQRCLTALPYICKRSNVTKETQPPDLPTTALGGCPSDWIQFLNKCFQVQGQEPQSRVKWSEAQFSCEQQEAQLVTITNPLEQAFITASLPNVTFDLWIGLHASQRDFQWVEQEPLMYANWAPGEPSGPSPAPSGNKPTSCAVVLHSPSAHFTGRWDDRSCTEETHGFICQKGTDPSLSPSPAALPPAPGTELSYLNGTFRLLQKPLRWHDALLLCESHNASLAYVPDPYTQAFLTQAARGLRTPLWIGLAGEEGSRRYSWVSEEPLNYVGWQDGEPQQPGGCTYVDVDGAWRTTSCDTKLQGAVCGVSSGPPPPRRISYHGSCPQGLADSAWIPFREHCYSFHMELLLGHKEARQRCQRAGGAVLSILDEMENVFVWEHLQSYEGQSRGAWLGMNFNPKGGTLVWQDNTAVNYSNWGPPGLGPSMLSHNSCYWIQSNSGLWRPGACTNITMGVVCKLPRAEQSSFSPSALPENPAALVVVLMAVLLLLALLTAALILYRRRQSIERGAFEGARYSRSSSSPTEATEKNILVSDMEMNEQQE
# Assays:
# Test in all cases: glycan array binding signal (z-score within array); higher = stronger binding
# Conditions in all cases: glycan notation: IUPAC condensed, linker removed
# [1] = target: Fuc(a1-2)Gal(b1-4)Fuc(a1-3)]GlcNAc(b1-2)Man(a1-3)[Fuc(a1-2)Gal(b1-4)[Fuc(a1-3)]GlcNAc(b1-2)Man(a1-6)]Man(b1-4)GlcNAc(b1-4)GlcNAc
# Outline: (§1)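 Glycan array binding is given as a within-array Z-score, which can be read as non-binding when negative. The arrays, 3228 of them, came from the Consortium for Functional Glycomics database and were retained only where the protein sequence was available. Z-scores were averaged across arrays of the same protein sequence at different concentrations or buffers and across linkers.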
# [2] = target: Fuc(a1-2)Gal(b1-4)GlcNAc(b1-3)[Fuc(a1-3)[Gal(b1-4)]GlcNAc(b1-6)]Gal(b1-4)Glc
# Outline: as §1
# [3] = target: Fuc(a1-2)Gal(b1-4)[Fuc(a1-3)]GlcNAc(b1-3)Gal(b1-4)[Fuc(a1-3)]GlcNAc
# Outline: as §1
# [4] = target: Fuc(a1-2)[Gal(a1-3)]Gal(b1-3)GlcNAc(b1-6)GalNAc
# Outline: as §1
# [5] = target: Fuc(a1-2)[Gal(a1-3)]Gal(b1-4)GlcNAc(b1-2)Man(a1-3)[Fuc(a1-2)[Gal(a1-3)]Gal(b1-4)GlcNAc(b1-2)Man(a1-6)]Man(b1-4)GlcNAc(b1-4)[Fuc(a1-6)]GlcNAc
# Outline: as §1
# [6] = target: Fuc(a1-2)[Gal(a1-3)]Gal(b1-4)GlcNAc(b1-3)GalNAc
# Outline: as §1
# [7] = target: Fuc(a1-2)[Gal(a1-3)]Gal(b1-4)[Fuc(a1-3)]GlcNAc(b1-3)GalNAc
# Outline: as §1
# [8] = target: Fuc(a1-3)[Gal(b1-4)]GlcNAc
# Outline: as §1
# [9] = target: Gal(a1-3)Gal(b1-3)GlcNAc(b1-6)GalNAc
# Outline: as §1
# [10] = target: Gal(a1-3)[Gal(a1-4)]Gal(b1-4)GlcNAc
# Outline: as §1
# Gal(a1-4)GlcNAc = target: Gal(a1-4)GlcNAc
# Outline: as §1
# Gal(a1-6)Glc = target: Gal(a1-6)Glc
# Outline: as §1
# [11] = target: Gal(b1-3)[Fuc(a1-4)]GlcNAc(b1-3)Gal(b1-3)[Fuc(a1-4)]GlcNAc
# Outline: as §1
# [12] = target: Gal(b1-4)GlcNAc(b1-2)Man(a1-3)[Gal(b1-4)GlcNAc(b1-2)Man(a1-6)][GlcNAc(b1-4)]Man(b1-4)GlcNAc(b1-4)[Fuc(a1-6)]GlcNAc
# Outline: as §1
# [13] = target: Gal(b1-4)GlcNAc(b1-2)Man(a1-6)Man(b1-4)GlcNAc(b1-4)GlcNAc
# Outline: as §1
# [14] = target: Gal(b1-4)GlcNAc(b1-3)Gal(b1-3)GlcNAc
# Outline: as §1
# [15] = target: Gal(b1-4)GlcNAc(b1-6)Gal(b1-4)GlcNAc
# Outline: as §1
# [16] = target: Gal3S(b1-4)[Fuc(a1-3)]Glc6S
# Outline: as §1
# Gal3S6S(b1-4)GlcNAc6S = target: Gal3S6S(b1-4)GlcNAc6S
# Outline: as §1
# Gal6S(b1-4)GlcNAc6S = target: Gal6S(b1-4)GlcNAc6S
# Outline: as §1
# [17] = target: GalNAc(a1-3)GalNAc(b1-3)Gal(a1-4)Gal(b1-4)GlcNAc
# Outline: as §1
# GalNAc(b1-6)GalNAc = target: GalNAc(b1-6)GalNAc
# Outline: as §1
# GalNAc4S6S(b1-4)GlcNAc = target: GalNAc4S6S(b1-4)GlcNAc
# Outline: as §1
# [18] = target: GlcNAc(b1-2)Man(a1-3)[GlcNAc(b1-2)Man(a1-6)]Man(b1-4)GlcNAc(b1-4)[Fuc(a1-6)]GlcNAc
# Outline: as §1
# [19] = target: GlcNAc(b1-3)Gal(b1-4)GlcNAc(b1-3)Gal(b1-4)GlcNAc(b1-2)[GlcNAc(b1-3)Gal(b1-4)GlcNAc(b1-3)Gal(b1-4)GlcNAc(b1-6)]Man(a1-6)[GlcNAc(b1-3)Gal(b1-4)GlcNAc(b1-3)Gal(b1-4)GlcNAc(b1-2)Man(a1-3)]Man(b1-4)GlcNAc(b1-4)[Fuc(a1-6)]GlcNAc
# Outline: as §1
# [20] = target: GlcNAc(b1-3)Gal(b1-4)GlcNAc(b1-3)[GlcNAc(b1-3)Gal(b1-4)GlcNAc(b1-3)]GalNAc
# Outline: as §1
# [21] = target: GlcNAc(b1-4)[GlcNAc(b1-6)]GalNAc
# Outline: as §1
# [22] = target: Man(a1-2)Man(a1-3)[Man(a1-6)]Man(a1-6)[Man(a1-2)Man(a1-3)]Man(b1-4)GlcNAc(b1-4)GlcNAc
# Outline: as §1
# [23] = target: Man(a1-3)[Man(a1-6)]Man(b1-4)GlcNAc(b1-4)[Fuc(a1-6)]GlcNAc
# Outline: as §1
# [24] = target: Neu5Ac(a2-3)Gal(b1-3)GalNAc(b1-4)Gal(b1-4)Glc
# Outline: as §1
binder,measurement,setting,value
B1,glycan array binding signal (z-score),[1],4.92
same,glycan array binding signal (z-score),[2],2.16
same,glycan array binding signal (z-score),[3],1.23
same,glycan array binding signal (z-score),[4],0.628
same,glycan array binding signal (z-score),[5],-0.162
same,glycan array binding signal (z-score),[6],0.423
same,glycan array binding signal (z-score),[7],4.86
same,glycan array binding signal (z-score),[8],-0.373
same,glycan array binding signal (z-score),[9],0.29
same,glycan array binding signal (z-score),[10],0.096
same,glycan array binding signal (z-score),Gal(a1-4)GlcNAc,-0.552
same,glycan array binding signal (z-score),Gal(a1-6)Glc,0.11
same,glycan array binding signal (z-score),[11],3.87
same,glycan array binding signal (z-score),[12],-1.03
same,glycan array binding signal (z-score),[13],0.463
same,glycan array binding signal (z-score),[14],0.375
same,glycan array binding signal (z-score),[15],-1.39
same,glycan array binding signal (z-score),[16],0.973
same,glycan array binding signal (z-score),Gal3S6S(b1-4)GlcNAc6S,4.83
same,glycan array binding signal (z-score),Gal6S(b1-4)GlcNAc6S,2.48
same,glycan array binding signal (z-score),[17],-0.306
same,glycan array binding signal (z-score),GalNAc(b1-6)GalNAc,-0.31
same,glycan array binding signal (z-score),GalNAc4S6S(b1-4)GlcNAc,3.2
same,glycan array binding signal (z-score),[18],5.6
same,glycan array binding signal (z-score),[19],4.5
same,glycan array binding signal (z-score),[20],-0.76
same,glycan array binding signal (z-score),[21],-1.12
same,glycan array binding signal (z-score),[22],-0.036
same,glycan array binding signal (z-score),[23],0.638
same,glycan array binding signal (z-score),[24],-3.76
